Test results reported in PubChem BioAssay (EPA / NIEHS).
The source made the active and inactive calls. The calls were made as follows: active = hit-call score of the fitted dose curve at least 0.9, where 1 is the maximum; inactive = score below 0.9.

Assay: Tanguay_ZF_120hpf_MORT: Oregon State University Tanguay Lab 120 Hour Post-fertilization zebrafish Assay for Mortality (AID 2284399)
Experimental: Tanguay_ZF_120hpf is a whole embryo, multiplexed endpoint assay using zebrafish larvae exposed for 120 hours post fertilization on a 96-well plate.Tanguay_ZF_120hpf_MORT is one of one assay component(s) measured or calculated from the Tanguay_ZF_120hpf assay. It is designed to make measurements of zebrafish development as detected with brightfield microscopy of developing zebrafish embryos.Data from the assay component Tanguay_ZF_120hpf_MORT was analyzed into 1 assay endpoints. This assay endpoint, Tanguay_ZF_120hpf_MORT, was analyzed in the positive analysis fitting direction relative to DMSO as the negative control and baseline of activity. Using a type of viability reporter, gain-of-signal activity can be used to understand changes in developmentals as they relate to the whole embryo. To generalize the intended target to other relatable targets, this assay endpoint is annotated to the zebrafish development intended target family, where the subfamily is embryonic mortality.
Zebrafish husbandry: Tropical 5D wild-type adult zebrafish were housed in at an approximate density of 1000 per 100 gallon tank at the Sinnhuber Aquatic Research Laboratory, Oregon State University, Corvallis, OR. Each tank was kept at standard laboratory conditions of 28C on a 14-h light/10-h dark photoperiod in fish water consisting of reverse osmosis water supplemented with a commercially available salt (Instant Ocean). Spawning funnels were placed into the tanks the night prior, and embryos were collected and staged. To increase bioavailability, the chorion was enzymatically removed using pronase (63.6mg/ml, >/= 3.5U/mg, Sigma-Aldrich: P5147) at 4 hours post fertilization (hpf) using a custom automated dechorionator.Chemical exposures: Six hpf dechorionated embryos were placed 1 embryo per well in a 96-well plate prefilled with 90 ul of EM using automated embryo placement systems (AEPS). Ten microliters of each row of dilution plate 2 was added to 2 exposure plates. The final DMSO concentration used was 0.64% (vol/vol). Thirty-two embryos were also exposed to 5uM trimethyltin chloride (positive control). Plates were sealed to prevent evaporation and foil covered to reduce light exposure and kept in a 28C incubator. Embryos were statically exposed until 120 hpf. At 24 hpf, embryos were assessed for photomotor response using a custom photomotor response analysis tool (PRAT) and for developmental toxicity endpoints (MO24: mortality at 24 hpf, DP: developmental progression, SM: spontaneous movement, and NC: notochord distortion). At 120 hpf, locomotor activity was measured using Viewpoint Zebralab and assessed for 13 endpoints. Zebrafish acquisition and analysis program (ZAAP), a custom program designed to inventory, acquire, and manage zebrafish data, was used to collect developmental endpoints as either present or absent (i.e., binary responses were recorded). If mortality occurred for an embryo (at either 24 or 120 hpf), the non-mortality endpoints were not measured.

| SMILES | outcome | AC50 |
| --- | --- | --- |
| OCC(O)CC(F)(F)C(F)(F)C(F)(F)C(F)(F)F (configuration not stated) | inactive |  |
| OCC(F)(F)C(F)(F)C(F)(F)CO | inactive |  |
| O=S(=O)(O)CCC(F)(F)C(F)(F)C(F)(F)C(F)(F)C(F)(F)C(F)(F)C(F)(F)C(F)(F)F |  | 64.2 µM (active) |
| CO[Si](C)(CCC(F)(F)C(F)(F)C(F)(F)C(F)(F)C(F)(F)C(F)(F)F)OC | inactive |  |
| CN(C(=O)C(F)(F)C(F)(F)C(F)(F)F)[Si](C)(C)C | inactive |  |
| OC(O)C(F)(F)C(F)(F)F | inactive |  |
| NC(=O)C(F)(F)C(F)(F)C(F)(F)C(F)(F)C(F)(F)C(F)(F)C(F)(F)F |  | 41.3 µM (active) |
| FC(F)(F)C(F)(F)C(F)(F)CC1CO1 (configuration not stated) | inactive |  |
| CCN(CCO)S(=O)(=O)C(F)(F)C(F)(F)C(F)(F)C(F)(F)C(F)(F)C(F)(F)C(F)(F)C(F)(F)F | inactive |  |
| OCCCCC(F)(F)C(F)(F)C(F)(F)C(F)(F)F | inactive |  |
| O=C(O)C(F)(F)C(F)(F)C(F)(F)OC(F)(C(F)(F)F)C(F)(F)F | inactive |  |
| FC(F)(F)C(F)(F)C(F)(F)C(F)(F)C(F)(F)C(F)(F)CC[Si](Cl)(Cl)Cl | inactive |  |
| CNS(=O)(=O)C(F)(F)C(F)(F)C(F)(F)C(F)(F)C(F)(F)C(F)(F)C(F)(F)C(F)(F)F |  | 56.9 µM (active) |
| NC(=O)C(F)(F)C(F)(F)C(F)(F)C(F)(F)C(N)=O | inactive |  |
| O=S(=O)(Cl)C(F)(F)C(F)(F)C(F)(F)C(F)(F)C(F)(F)C(F)(F)C(F)(F)C(F)(F)F | inactive |  |
| OCC(F)(F)C(F)(F)C(F)(F)C(F)(F)C(F)(F)C(F)(F)CO | inactive |  |
| OCC(O)CC(F)(F)C(F)(F)C(F)(F)C(F)(F)C(F)(F)C(F)(F)C(F)(F)C(F)(F)F (configuration not stated) | inactive |  |
| O=C(O)CCC(F)(F)C(F)(F)C(F)(F)C(F)(F)C(F)(F)C(F)(F)C(F)(F)F | inactive |  |
| O=S(=O)(O)CCC(F)(F)C(F)(F)C(F)(F)C(F)(F)F | inactive |  |

| SMILES | outcome | AC50 |
| --- | --- | --- |
| COC(F)(C(F)F)C(F)(F)F (configuration not stated) | inactive |  |
| FC(F)(F)C(F)(F)C(F)(F)C(F)(F)C(F)(F)C(F)(F)C(F)(F)CCI | inactive |  |
| C[Si](Cl)(Cl)CCC(F)(F)C(F)(F)C(F)(F)C(F)(F)C(F)(F)C(F)(F)F | inactive |  |
| C=CC(=O)OCC(F)(F)C(F)(F)C(F)(F)COC(=O)C=C |  | 16.3 µM (active) |
| OCC(F)(F)C(F)(F)C(F)(F)C(F)(F)C(F)(F)C(F)(F)C(F)(F)C(F)(F)CO |  | 19.6 µM (active) |
| NS(=O)(=O)C(F)(F)C(F)(F)C(F)(F)C(F)(F)C(F)(F)C(F)(F)F |  | 11.1 µM (active) |
| NC(O)(C(F)(F)F)C(F)(F)F | inactive |  |
| C=CC(=O)OCCC(F)(F)C(F)(F)C(F)(F)C(F)(F)F | inactive |  |
| OCCCC(F)(F)C(F)(F)C(F)(F)C(F)(F)C(F)(F)C(F)(F)C(F)(F)C(F)(F)F | inactive |  |
| O=S(=O)(OCC(F)(F)F)C(F)(F)C(F)(F)C(F)(F)C(F)(F)F | inactive |  |
| NC(=O)C(F)(F)C(F)(F)C(F)(F)F | inactive |  |
| CCOC(=O)CC(=O)C(F)(F)C(F)(F)F | inactive |  |
| O=C(F)C1(F)C(F)(F)C(F)(F)C(F)(F)C(F)(F)C1(F)F | inactive |  |
| NC(=O)C(F)(F)C(F)(F)C(F)(F)C(F)F | inactive |  |
| O=C(O)CCC(F)(F)C(F)(F)C(F)(F)F | inactive |  |
| C=CC(=O)OCC(F)(F)C(F)(F)C(F)(F)C(F)(F)C(F)(F)C(F)(F)C(F)(F)C(F)F | inactive |  |
| O=C(O)C(F)(F)C(F)(F)C(F)(F)C(=O)O | inactive |  |
| O=C(O)C(F)(F)C(F)(F)C(F)(F)OC(F)(F)F | inactive |  |
